Laboratory results published in PubChem BioAssay (NCATS).
Results filed as inconclusive are left out. Calls of active or inactive are those of the source. Calls come from the whole dose curve; as a rule, active = well fitted curve in the direction sought with a large enough effect; inconclusive = small, poorly fitted or top-dose-only effect, or another doubt; inactive = no such curve, though single readings can be large; an effect the other way counts as inactive or inconclusive.

Tests used:
HaCat [1] = assay: Cytotoxic Profiling of Annotated Libraries Using Quantitative High-Throughput Screening (AID 1296008); conditions: Five cell lines viability, CellTiter-Glo ATP luminescence, 48-72 h; max response: hits give low values; note: nearly all actives have a fitted effect of over 60% in size
Procedure, shortened: (§1)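 Cytotoxicity was measured as CellTiter-Glo ATP luminescence, read after 10 min at room temperature. Compound treatment of the cells lasted 48 or 72 hr at 37 degrees Celsius in a qHTS format.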

NIH3T3 [2] = assay: as above; conditions: Five cell lines viability, CellTiter-Glo ATP luminescence, 48-72 h; max response: hits give low values
Procedure, shortened: as §1

MCC-13 = assay: qHTS assay to identify novel small-molecules to repurpose for Merkel cell carcinoma treatment (AID 1296009); conditions: MCC and control cell lines, CellTiter-Glo viability, 72 h; series mostly up to 46 µM; note: nearly all actives have a fitted effect of over 60% in size
Procedure, shortened: (§2)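 After compound transfer in DMSO, plates were kept 72 hr at 37 degree celsius. Luminescent ATP signal from CellTiter-Glo served as viability measure, normalized against DMSO and no-cell controls.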

MCC-26 = assay: as above; conditions: MCC and control cell lines, CellTiter-Glo viability, 72 h; series mostly up to 46 µM
Procedure, shortened: as §2

MKL-1 = assay: as above; conditions: MCC and control cell lines, CellTiter-Glo viability, 72 h; series mostly up to 46 µM
Procedure, shortened: as §2

MKL-2 = assay: as above; conditions: MCC and control cell lines, CellTiter-Glo viability, 72 h; series mostly up to 46 µM
Procedure, shortened: as §2

UISO = assay: as above; conditions: MCC and control cell lines, CellTiter-Glo viability, 72 h; series mostly up to 46 µM
Procedure, shortened: as §2

WaGa = assay: as above; conditions: MCC and control cell lines, CellTiter-Glo viability, 72 h; series mostly up to 46 µM
Procedure, shortened: as §2

C33A = assay: Primary qHTS to identify gynecologic anti-cancer compounds using libraries of approved drugs and bioactive compounds (AID 1345084); conditions: Gynecologic cancer cell panel viability, ATPlite luminescence, 48 h; series mostly up to 57.5 µM; note: nearly all actives have a fitted effect of over 55% in size
Procedure, shortened: (§3)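 Cells, 1,000 per well, were allowed to settle for 16 h at 37 C before compound addition. Five concentrations were tested for 48 h, and viability was read by ATPlite luminescence after 15 min at room temperature.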

CAOV3 = assay: as above; conditions: Gynecologic cancer cell panel viability, ATPlite luminescence, 48 h; series mostly up to 57.5 µM
Procedure, shortened: as §3

CASKI = assay: as above; conditions: Gynecologic cancer cell panel viability, ATPlite luminescence, 48 h; series mostly up to 57.5 µM
Procedure, shortened: as §3

Es-2 = assay: as above; conditions: Gynecologic cancer cell panel viability, ATPlite luminescence, 48 h; series mostly up to 57.5 µM
Procedure, shortened: as §3

Hek293T [3] = assay: as above; conditions: Gynecologic cancer cell panel viability, ATPlite luminescence, 48 h, control line for the selectivity index; series mostly up to 57.5 µM
Procedure, shortened: as §3

HeLa = assay: as above; conditions: Gynecologic cancer cell panel viability, ATPlite luminescence, 48 h; series mostly up to 57.5 µM
Procedure, shortened: as §3

KB-3-1 = assay: Cytotoxic Profiling of Annotated Libraries Using Quantitative High-Throughput Screening (AID 1296008); conditions: Five cell lines viability, CellTiter-Glo ATP luminescence, 48-72 h; max response: hits give low values; note: nearly all actives have a fitted effect of over 60% in size
Procedure, shortened: as §1

HACAT [4] = assay: qHTS assay to identify novel small-molecules to repurpose for Merkel cell carcinoma treatment (AID 1296009); conditions: MCC and control cell lines, CellTiter-Glo viability, 72 h; at 44.8 µM (top of the series) unless noted; note: nearly all actives have a fitted effect of over 60% in size
Procedure, shortened: as §2

HEK293T [5] = assay: as above; conditions: MCC and control cell lines, CellTiter-Glo viability, 72 h; at 44.8 µM (top of the series) unless noted
Procedure, shortened: as §2

NIH3T3 [6] = assay: as above; conditions: MCC and control cell lines, CellTiter-Glo viability, 72 h; at 44.8 µM (top of the series) unless noted
Procedure, shortened: as §2

HEK293 = assay: Cytotoxic Profiling of Annotated Libraries Using Quantitative High-Throughput Screening (AID 1296008); conditions: Five cell lines viability, CellTiter-Glo ATP luminescence, 48-72 h; max response: hits give low values; note: nearly all actives have a fitted effect of over 60% in size
Procedure, shortened: as §1
% is set by controls: 0 for no effect and ±100 for the full control effect; potency is the fitted concentration of half-maximal effect.

NC1=NCC2c3ccccc3Cc3ccccc3N12 (configuration not stated)
inactive: max response (HaCat [1]) -7.94% | max response (NIH3T3 [2]) -2.29% | Potency (MCC-13) | Potency (MCC-26) | Potency (MKL-1) | Potency (MKL-2) | Potency (UISO) | Potency (WaGa) | Potency (C33A) | Potency (CAOV3) | Potency (CASKI) | Potency (Es-2) | Potency (Hek293T [3])

CC[N+](C)(C)c1cccc(O)c1
inactive: Potency (C33A) | Potency (CAOV3) | Potency (CASKI) | Potency (Es-2) | Potency (HeLa) | Potency (Hek293T [3])

CCNC(=O)N1CCN(CCCC(c2ccc(F)cc2)c2ccc(F)cc2)CC1
inactive: outcome (HaCat [1]) | max response (KB-3-1) -7.16% | max response (NIH3T3 [2]) -3.38% | outcome (HACAT [4]) | Potency (MCC-13) | Potency (MCC-26) | Potency (MKL-1) | Potency (C33A) | Potency (CAOV3) | Potency (CASKI) | Potency (Es-2) | Potency (HeLa)

CN(C)C(=O)Oc1ccc[n+](C)c1
inactive: outcome (HEK293T [5]) | Potency (MCC-13) | Potency (MCC-26) | Potency (MKL-2) | outcome (NIH3T3 [6]) | Potency (UISO) | Potency (WaGa) | Potency (C33A) | Potency (CAOV3) | Potency (CASKI) | Potency (Es-2) | Potency (HeLa) | Potency (Hek293T [3])

CSc1ccc(C(=O)c2[nH]c(=O)[nH]c2C)cc1
inactive: outcome (HACAT [4]) | Potency (MCC-13) | Potency (MCC-26) | Potency (MKL-1) | Potency (MKL-2) | outcome (NIH3T3 [6]) | Potency (UISO) | Potency (WaGa) | Potency (C33A) | Potency (CAOV3) | Potency (CASKI) | Potency (Es-2) | Potency (Hek293T [3])
active: Potency (HeLa) 2 µM

COCCc1ccc(OCC(O)CNC(C)C)cc1 (configuration not stated)
inactive: outcome (HACAT [4]) | outcome (HEK293T [5]) | Potency (MCC-13) | Potency (MCC-26) | Potency (MKL-2) | outcome (NIH3T3 [6]) | Potency (UISO) | Potency (WaGa) | Potency (C33A) | Potency (CAOV3) | Potency (CASKI) | Potency (Es-2) | Potency (HeLa) | Potency (Hek293T [3])

CC(C)COCC(CN(Cc1ccccc1)c1ccccc1)N1CCCC1 (configuration not stated)
inactive: max response (KB-3-1) -4.17% | Potency (CASKI) | Potency (Es-2)
active: Potency (HEK293) 18.8 µM | Potency (NIH3T3 [2]) 26.6 µM | Potency (CAOV3) 25.1 µM

CCn1nc(C(=O)O)c(=O)c2cc3c(cc21)OCO3
inactive: outcome (HEK293T [5]) | Potency (MCC-13) | Potency (MCC-26) | Potency (MKL-1) | Potency (MKL-2) | Potency (UISO) | Potency (WaGa) | Potency (C33A) | Potency (CAOV3) | Potency (CASKI) | Potency (Es-2) | Potency (Hek293T [3])

CCOC(=O)C1=C(C)NC(C)=C(C(=O)OC)C1c1cccc(Cl)c1Cl (configuration not stated)
inactive: outcome (HaCat [1]) | max response (KB-3-1) -8.74% | outcome (HACAT [4]) | Potency (MCC-13) | Potency (MCC-26) | Potency (MKL-2) | Potency (UISO) | Potency (C33A) | Potency (CAOV3) | Potency (CASKI) | Potency (Es-2) | Potency (Hek293T [3])

COc1ccc([C@@H]2Sc3ccccc3N(CCN(C)C)C(=O)[C@@H]2OC(C)=O)cc1
inactive: Potency (C33A) | Potency (CASKI) | Potency (Es-2) | Potency (HeLa) | Potency (Hek293T [3])

COCC(=O)O[C@]1(CCN(C)CCCc2nc3ccccc3[nH]2)CCc2cc(F)ccc2[C@@H]1C(C)C
inactive: Potency (Es-2) | Potency (HeLa) | Potency (Hek293T [3])

CC(C)NCC(O)c1cc(O)cc(O)c1 (configuration not stated)
inactive: outcome (HACAT [4]) | Potency (MCC-13) | Potency (MCC-26) | Potency (MKL-1) | Potency (UISO) | Potency (WaGa) | Potency (C33A) | Potency (CAOV3) | Potency (CASKI) | Potency (Es-2) | Potency (HeLa) | Potency (Hek293T [3])

CCc1cccc(N(C)C(N)=Nc2cccc3ccccc23)c1
inactive: max response (HaCat [1]) -4.04% | max response (NIH3T3 [2]) -9.35% | Potency (MCC-26) | Potency (MKL-1) | Potency (UISO) | Potency (C33A) | Potency (CAOV3) | Potency (CASKI) | Potency (Es-2) | Potency (HeLa) | Potency (Hek293T [3])

O=C1NCN(c2ccccc2)C12CCN(CCCC(c1ccc(F)cc1)c1ccc(F)cc1)CC2
active: Potency (HEK293) 10.6 µM | Potency (MKL-2) 23.7 µM | Potency (CAOV3) 31.6 µM | Potency (Es-2) 31.6 µM

COc1cc2c(cc1OC)-c1cc(=Nc3c(C)cc(C)cc3C)n(C)c(=O)n1CC2
inactive: outcome (HaCat [1]) | outcome (HACAT [4]) | Potency (CAOV3) | Potency (Hek293T [3])

OCCN1CCN(CC/C=C2/c3ccccc3Sc3ccc(C(F)(F)F)cc32)CC1
inactive: max response (HaCat [1]) -11.5% | Potency (MCC-26) | Potency (C33A) | Potency (CASKI) | Potency (HeLa)

CCCCNC(=O)NS(=O)(=O)c1ccc(C)cc1
inactive: outcome (HEK293T [5]) | Potency (MCC-13) | Potency (MCC-26) | Potency (MKL-2) | Potency (UISO) | Potency (WaGa) | Potency (C33A) | Potency (CASKI) | Potency (Es-2) | Potency (HeLa) | Potency (Hek293T [3])

CN(C)CCCN1c2ccccc2Sc2ccc(C(F)(F)F)cc21
inactive: Potency (MCC-26) | Potency (HeLa)
active: Potency (MKL-2) 13.3 µM | Potency (WaGa) 26.6 µM

NS(=O)(=O)c1cc2c(cc1Cl)NC(C1CC3C=CC1C3)NS2(=O)=O (configuration not stated)
inactive: outcome (HEK293) | max response (KB-3-1) -20.4% | outcome (HEK293T [5]) | Potency (MCC-13) | Potency (MCC-26) | Potency (MKL-1) | Potency (MKL-2) | Potency (UISO) | Potency (WaGa) | Potency (C33A) | Potency (CAOV3) | Potency (CASKI) | Potency (Es-2) | Potency (HeLa) | Potency (Hek293T [3])

CN(C(=O)CCCOc1ccc2[nH]c(=O)ccc2c1)C1CCCCC1
inactive: max response (KB-3-1) -8.72% | max response (NIH3T3 [2]) -24.3% | Potency (MCC-13) | Potency (MCC-26) | Potency (MKL-1) | Potency (MKL-2) | Potency (UISO) | Potency (WaGa) | Potency (C33A) | Potency (CAOV3) | Potency (CASKI) | Potency (Es-2) | Potency (HeLa) | Potency (Hek293T [3])

Cc1cccc(C)c1NC(=O)C(C)N (configuration not stated)
inactive: outcome (HACAT [4]) | Potency (MCC-13) | Potency (MCC-26) | Potency (MKL-1) | Potency (MKL-2) | Potency (UISO) | Potency (WaGa) | Potency (C33A) | Potency (CAOV3) | Potency (CASKI) | Potency (Es-2) | Potency (Hek293T [3])

CN(C)CCN(Cc1cccs1)c1ccccn1
inactive: outcome (HACAT [4]) | Potency (MCC-13) | Potency (MCC-26) | Potency (MKL-1) | Potency (MKL-2) | Potency (UISO) | Potency (WaGa) | Potency (C33A) | Potency (CAOV3) | Potency (CASKI) | Potency (Es-2) | Potency (HeLa) | Potency (Hek293T [3])
